The structures appear in SMILES notation. Inconclusive results are not listed. Active and inactive are the calls of the source. The calls were made as follows: active = hit-call score of the fitted dose curve at least 0.9, where 1 is the maximum; inconclusive = response in the unintended direction; inactive = score below 0.9. Peptide text beside a SMILES is read from it.

Sequence of Oxysterols receptor LXR-beta (Homo sapiens) (P55055 whole entry, looked up, the tested form may be a part): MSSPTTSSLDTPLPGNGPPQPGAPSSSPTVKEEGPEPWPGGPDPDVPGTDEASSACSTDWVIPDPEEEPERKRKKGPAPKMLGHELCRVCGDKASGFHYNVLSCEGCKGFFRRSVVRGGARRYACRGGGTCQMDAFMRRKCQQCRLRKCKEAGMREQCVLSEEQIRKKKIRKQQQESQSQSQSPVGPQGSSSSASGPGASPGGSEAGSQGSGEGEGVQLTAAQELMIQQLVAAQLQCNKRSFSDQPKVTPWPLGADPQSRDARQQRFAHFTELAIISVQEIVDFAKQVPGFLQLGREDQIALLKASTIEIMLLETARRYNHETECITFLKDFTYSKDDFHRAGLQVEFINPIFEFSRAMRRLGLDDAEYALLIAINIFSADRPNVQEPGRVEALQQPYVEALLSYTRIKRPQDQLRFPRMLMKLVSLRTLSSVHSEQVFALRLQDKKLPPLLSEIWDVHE

The test has as its target Oxysterols receptor LXR-beta (Homo sapiens) (UniProt P55055). The test is described as follows: ATG_LXRb_TRANS: Attagene TRANS-FACTORIAL HepG2 Assay for human Liver X Receptor beta (LXRb) (AID 2282981). To be noted: HepG2 Attagene TRANS GAL4-LXRb reporter, mRNA. The protocol: ATG_TRANS is a cell-based, multiplexed-readout assay that uses HepG2, a human liver cell line, with measurements taken at 24 hours after chemical dosing in a 24-well plate.ATG_LXRb_TRANS is one of 30 assay component(s) measured or calculated from the ATG_TRANS assay. It is designed to make measurements of mRNA induction, a form of inducible reporter, as detected with fluorescence intensity signals by Reverse transcription polymerase chain reaction (RT-PCR) and Capillary electrophoresis technology.Data from the assay component ATG_LXRb_TRANS was analyzed into 1 assay endpoint. This assay endpoint, ATG_LXRb_TRANS, was analyzed in the positive analysis fitting direction relative to DMSO as the negative control and baseline of activity. Using a type of inducible reporter, measures of mRNA for gain-of-signal activity can be used to understand the reporter gene at the transcription factor-level as they relate to the gene NR1H2. Furthermore, this assay endpoint can be referred to as a primary readout, because this assay has produced multiple assay endpoints where this one serves a reporter gene function. To generalize the intended target to other relatable targets, this assay endpoint is annotated to the nuclear receptor intended target family, where the subfamily is non-steroidal.
Human liver HepG2 cells are transiently transfected with multiple reporter transcription units (MRTUs) in 6-well plates using FuGene 6 reagent (Roche; 3 ml FuGene/1 mg DNA). The MRTU constructs are regulated by a cis-regulating element (promoter). […] A major difference between the CIS and TRANS system is that in CIS activities of endogenous TFs are measured, whereas the TRANS assay evaluates changes in activities of exogenous, chimeric NR-Gal4 proteins. […] At the end of 24 hour incubation, total RNA was isolated using TriZol reagent (Invitrogen). The isolated RNA is then reverse-transcribed using oligo(dT) primer and Mo-MLV reverse transcriptase (Invitrogen) with DNAse I (Ambion) treatment for 30 min. The one-tenth of the produced cDNA was amplified by PCR using Taq DNA polymerase (Invitrogen) and two reporter sequence-specific primers. The PCR products were fluorescently labeled by primer extension with 6-arboxyfluorescein (6-FAM) 5'-labeled reporter sequence-specific primer (2 min at 95 C, 20 s at 68 C and 10 min at 72 C) and these products were digested with 5U of HpaI (New England Biolabs) for 2h at 37 C. The fragments were purified using Qiaquick PCR columns (Qiagen), analyzed on an ABI 3130xL genetic analyzer (Applied Biosystems) with peak positions identified by using a set of X-rhodamine (ROX)-labeled MapMarker1000 molecular weight standards (BioVentures). The raw capillary electrophoresis data was processed using Attagraph software (Attagene).
On to `COC(=O)[C@H](Cc1ccccc1)NC(=O)[C@@H](N)CC(=O)O` (H-Asp-Phe-OMe), for which the outcome was inactive.

In the case of `CN(C)c1ccc2nc3ccc(=[N+](C)C)cc-3sc2c1`, the compound was called inactive.

As for `Cc1cc(C)c(C=O)c(C)c1`, the result was inactive.

On to `CCCCCC1=CCCC1=O`, for which the compound was called inactive.

On to `c1ccc(Nc2cccc3ccccc23)cc1`, for which the outcome was inactive. Still for that read-out and setting: then `CCCCCCCC(=O)OCC(COC(=O)CCCCCCC)OC(=O)CCCCCCC`, with “inactive”; and `CC(=O)OC(C)c1ccccc1` (stereo not given), with “inactive”; and `Cc1ccc([N+](=O)[O-])cc1N`, with “inactive”.

As to `CC(Cl)COP(=O)(OCC(C)Cl)OCC(C)Cl` (stereo not given), the result was inactive. In the case of `CC(C)[N+](C)(CCOC(=O)C1c2ccccc2Oc2ccccc21)C(C)C`, the compound was called inactive.

Turning to `CC(=O)OC1CCCCC1C(C)(C)C` (stereo not given), the outcome was inactive. Same read-out and setting: then `Nc1nc(N)nc(-c2ccccc2)n1`, with “inactive”.

In the case of `O=c1c(O)c(-c2ccc(O)cc2O)oc2cc(O)cc(O)c12`, the result was inactive.

Consider `CCC[Si](OC)(OC)OC`, for which the compound was called inactive.

Take `CC(C)C(=O)OCCc1ccccc1`: the call was inactive. On the same count and under the same terms, then `CCCC=C(C=O)CC`, with “inactive”; and `Clc1cc(Cl)c(Cl)c(Cl)c1Cl`, with “inactive”.

Consider `O=C(OCc1ccccc1)c1ccc(O)cc1`, for which the outcome was inactive.

`N#CC1(N)CCCCC1`: the outcome was inactive. The same measure, in the same setting: then `CC1=CC(C)C(C=O)CC1` (stereo not given), with “inactive”; and `O=C(Nc1ccccc1)c1cc(Cl)ccc1O`, with “inactive”. `CCN(CC)c1cccc(C)c1`: the compound was classed as inactive.

In the case of `CC1C(C)(C)C2=C(C(=O)CCC2)C1(C)C` (stereo not given), the result was inactive.

As to `CCOC(=O)CC(=O)c1ccccc1`, the result was inactive. As to `Clc1cccnc1`, the compound was called inactive.

With `Oc1ccc(-c2ccccc2)c(Cl)c1`, the call was inactive. In the case of `CCCCCCCCCC(C)=O`, the result was inactive. In the case of `C=CC(=O)OCCCCCCCC(C)C`, the compound was called inactive.

For `CC(CCC(=O)O)(c1ccc(O)cc1)c1ccc(O)cc1`, the outcome was inactive.

Take `CC1=NN(c2ccc(S(=O)(=O)O)cc2)C(=O)C1N=Nc1ccccc1` (stereo not given): the outcome was inactive.

In the case of `C=CC(=O)OCCCCCCOC(=O)C=C`, the call was inactive. Take `CCCCCCCCCCCCc1ccc(O)cc1`: the AC50 is 15.1 µM (active). For `Cc1c(O)cccc1O`, the outcome was inactive.

Regarding `O=C(O)CCCC(=O)O`, the compound was called inactive. In the case of `C=C(C)[C@@H]1CC=C(C)CC1`, the call was inactive. Regarding `C[Si]1(C)O[Si](C)(C)O[Si](C)(C)O[Si](C)(C)O[Si](C)(C)O1`, the call was inactive. Take `CC1=CCC(C(C)C)C=C1` (stereo not given): the compound was classed as inactive.

As to `C=CC(C)(O)CC/C=C(\C)CC` (stereo not given), the result was inactive.

On to `CCOc1ccc(NC(N)=O)cc1`, for which the result was inactive. On the same count and under the same terms, in the case of `CC(C)COC(=O)CC(C(=O)OCC(C)C)S(=O)(=O)O` (stereo not given) it was “inactive”.

The term AC50 denotes the midpoint of the concentration-response curve, whichever way the signal moves.

The values are drawn from PubChem BioAssay (EPA / NIEHS).
